Source: PubChem BioAssay (NCI)
Where “and” joins values, the source holds several entries; their conditions need not be identical. Identical values can stand only once. About 83,000 compounds went through this panel and 20% of them were active in at least one assay; those are over-represented in the sample as a whole.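 Cell lines were cultured in 96-well plates, exposed to a single compound concentration, and assessed for percent growth 48 hours later.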 Calls of active or inactive are those of the source. The calls were made as follows: active = growth percent below 10; inactive = the rest.

System: MDA-MB-468 breast
Experiment: NCI-60 one-dose screen, 48 h (100 = growth as untreated, 0 = no growth, -100 = all killed)
Settings: 10 µM unless noted

SMILES | growth
ClCCN(CCCl)c1ccc(/C=C\c2ccnc3ccccc23)cc1 | 46.1% (inactive)
COc1ccccc1N1CCN(CCc2c[nH]c3cc4c(cc23)OCO4)CC1 | 90% (inactive)
Clc1ccc(SSC(Cl)(Cl)Cl)cc1 | 104% (inactive)
O=C(O)CC(Br)C(=O)CBr (stereo not drawn) | 105% (inactive)
O=[As](O)(O)c1ccccc1[As](=O)(O)O | 99.7% (inactive)
C/C(=N/OC(=O)N(C)C)c1ccc(Cl)c(Cl)c1 | 120% (inactive)
O=C(CC1(O)C(=O)N(Cc2ccccc2)c2ccc(Br)cc21)c1ccc(C(=O)NCC2CCC3(CC2)OOC2(CCCCC2)OO3)cc1 (stereo not drawn) | 27.9% (inactive)
Cc1nnc([S-])s1.[Au+].c1ccc([PH+](c2ccccc2)c2ccccc2)cc1 | -68.6% (active)
CNC12C3C4C1C1C2C3C41C(=O)N[C@H](C(=O)N(C)[C@H](C[C@@H](OC(C)=O)c1nc(C(=O)N[C@@H](Cc2ccccc2)C[C@H](C)C(=O)OC)cs1)C(C)C)C1CC1 (stereo partly drawn) | -46.5% (active)
CCN(CC)CCn1c(=O)n(C)c2ccccc21 | 100% (inactive)
COc1ccc(O)c2c(=O)c3c(OC)cc4c(c3oc12)[C@@H]1C=CO[C@@H]1O4 | -63.2% (active)
CCC1CN1CCCCN1CC1CC (stereo not drawn) | 101% (inactive)
O=C(Nc1ccncc1F)c1cn(CC2CC2)c2ccccc12 | 107% (inactive)
CCCn1cc2c3c(cccc31)[C@H]1C[C@@H](C)CN(C)[C@@H]1C2 | 95.5% (inactive)
O=[N+]([O-])c1ccc([Se]C2CCCCC2Cl)c([N+](=O)[O-])c1 (stereo not drawn) | 90.5% (inactive)
O=[N+]([O-])c1ccc(F)c([N+](=O)[O-])c1F | 98.6% (inactive)
CCOc1ccccc1C(=O)OCC(Cl)(Cl)Cl | 110% (inactive)
CCCCCCCCCCCCCCCC[N+](C)(C)Cc1ccccc1 | -27.3% (active) and -40.6% (active)
O=[N+]([O-])c1cc(I)cc([N+](=O)[O-])c1 | 88.2% (inactive)

SMILES | growth
CN1CCC(c2c[nH]c3ccccc23)C1 (stereo not drawn) | 116% (inactive)
C[C@@H]1O[C@@H](O[C@H]2CC[C@@]3(C)[C@H](CCC4[C@@H]3C(O)C[C@]3(C)[C@@H](c5ccc(=O)oc5)CC[C@]43O)C2)[C@H](O)[C@H](O)[C@H]1O (stereo partly drawn) | -59.8% (active)
Cn1cc(C2=C(c3cn(C4CCN(Cc5ccccn5)CC4)c4ccccc34)C(=O)NC2=O)c2ccccc21 | 119% (inactive)
C[C@]12CCc3nc(-c4ccc(O)c(O)c4)sc3C1=CC[C@@H]1[C@@H]2CC[C@]2(C)C(=O)CC[C@@H]12 | 80.1% (inactive)
NC(=O)C(Cl)Cl | 103% (inactive)
COc1cc2c(O[C@@H]3OC[C@H](OC(C)=O)[C@H](OC(C)=O)[C@H]3O)c3c(c(-c4ccc5c(c4)OCO5)c2cc1OC)C(=O)OC3 | 55.4% (inactive)
O=C(N/N=C/c1ccc([N+](=O)[O-])o1)c1cc([N+](=O)[O-])cc([N+](=O)[O-])c1O | 92.1% (inactive)
CC(N)Cc1ccc(O)cc1 (stereo not drawn) | 107% (inactive)
COc1ccc2c(c1)C1(C)CCN(C)CC(C1)C2O (stereo not drawn) | 101% (inactive)
c1ccc(CCN2CCCCC2Cc2ccccc2)cc1 (stereo not drawn) | 103% (inactive)
CC[CH2][Sn]([Cl])([Cl])[CH2]CC.Oc1ccccc1C=NCCN=Cc1ccccc1O | -59.7% (active) and -33.9% (active)
C=CCc1ccc(OC(=O)Cc2ccccc2)c(OC)c1 | 100% (inactive)
CC[C@H](C)[C@H](NC(=O)N[C@@H](C)c1ccccc1)C(=O)N(C)[C@H](C[C@@H](OC(C)=O)c1nc(C(=O)N[C@@H](Cc2ccccc2)C[C@H](C)C(=O)OC)cs1)C(C)C | -0.266% (active)
CN1[C@@H](CC(=O)c2ccccc2)CCC[C@H]1CC(=O)c1ccccc1 | 101% (inactive)
Nc1c(Br)cc([N+](=O)[O-])cc1[N+](=O)[O-] | 95.5% (inactive)
CC(=O)Nc1ccc(Cc2ccc(NC(C)=O)cc2)cc1 | 95.6% (inactive)
c1ccc(-c2ccc3ccccc3[o+]2)cc1 | 94% (inactive)
S=P(N1CCCCCC1)(N1CC1)N1CC1 | 105% (inactive)
O=CC1(c2ccccc2)CCN(Cc2ccccc2)CC1 | 103% (inactive)
